High-throughput results from PubChem BioAssay.
Pol kappa inh-1: qHTS for Inhibitors of Polymerase Kappa | DNA polymerase kappa (Homo sapiens), Q9UBT6 | purified Pol kappa, fluorescent DNA synthesis assay, 10 min | Potency, µM (series often up to 107 µM), hits mostly inhibitors | 400,000 tested, 0.53% active
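50 nM final substrate added after 15 min RT preincubation of 10 nM Pol kappa with compound; fluorescence read at 0 and 10 min.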
WRN helicase inh: qHTS for Inhibitors of WRN Helicase. Bifunctional 3'-5' exonuclease/ATP-dependent helicase WRN (Homo sapiens), Q14191. WRN helicase unwinding, fluorescent forked duplex, kinetic. Potency, µM (doses to about 114 µM), actives largely listed as inhibitors. 360,000 tested, 0.46% active; further: nearly all actives have a fitted effect of over 55% in size
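Kinetic red-fluorescence monitoring (525/598 nm) tracks WRN helicase activity after 100 nM fluorophore-quencher forked duplex and 2 mM ATP are added to 20 nM enzyme pretreated 15 min at room temperature with compound.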
POLB inh: qHTS Assay for Inhibitors of DNA Polymerase Beta. P06746. Pol beta primer extension/strand displacement, fluorescence kinetic. Potency, µM (top dose mostly 114 µM), actives largely listed as inhibitors. 340,000 tested, 1.3% active. AID 485314, 2010
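Pol beta (10 nM) was preincubated with compound for 15 min at room temperature. The reaction was then started with 50 nM substrate and read immediately and after a further 10 min at room temperature.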
Pol eta inh-1: qHTS for Inhibitors of Polymerase Eta. 390,000 tested, 1.2% active. DNA polymerase eta (Homo sapiens), Q9Y253. recombinant Pol eta, fluorescent DNA replication assay. Potency, µM (highest dose often 114 µM), actives largely listed as inhibitors
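Pol eta at 10 nM preincubated with compounds 15 min at room temperature; reaction started with fluorescent substrate (50 nM final) and read kinetically at 0 and 10 min.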
POLI inh: qHTS for Inhibitors of Polymerase Iota; 390,000 tested, 1% active; Potency, µM (titrated, usually from 115 µM), most hits filed as inhibitors; Pol iota fluorescent replication assay, 10 min; DNA polymerase iota (Homo sapiens), Q9UNA4
Target sequence (Q9UNA4 whole entry, looked up): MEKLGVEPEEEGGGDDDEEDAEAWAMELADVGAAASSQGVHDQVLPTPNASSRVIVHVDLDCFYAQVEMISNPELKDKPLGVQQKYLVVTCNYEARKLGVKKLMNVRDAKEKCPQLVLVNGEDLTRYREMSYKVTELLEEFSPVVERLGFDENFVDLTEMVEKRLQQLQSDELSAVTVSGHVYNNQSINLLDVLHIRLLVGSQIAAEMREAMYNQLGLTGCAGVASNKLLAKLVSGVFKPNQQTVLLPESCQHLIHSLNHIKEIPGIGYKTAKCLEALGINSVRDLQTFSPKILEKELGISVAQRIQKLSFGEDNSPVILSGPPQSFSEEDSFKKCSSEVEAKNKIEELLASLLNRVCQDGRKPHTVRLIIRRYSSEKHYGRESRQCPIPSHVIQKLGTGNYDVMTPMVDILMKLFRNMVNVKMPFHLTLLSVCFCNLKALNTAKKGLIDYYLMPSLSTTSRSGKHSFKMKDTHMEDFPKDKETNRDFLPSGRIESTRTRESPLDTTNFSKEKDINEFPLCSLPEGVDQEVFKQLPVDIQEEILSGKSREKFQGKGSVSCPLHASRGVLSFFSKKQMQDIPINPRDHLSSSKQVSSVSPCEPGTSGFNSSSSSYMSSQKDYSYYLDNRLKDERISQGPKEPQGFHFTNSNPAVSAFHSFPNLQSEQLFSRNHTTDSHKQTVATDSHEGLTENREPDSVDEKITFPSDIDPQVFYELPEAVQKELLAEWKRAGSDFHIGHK
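Pol iota at 10 nM preincubated 15 min with compounds at room temperature; reaction started with fluorescent substrate, 50 nM final. Fluorescence read kinetically at 0 and 10 min; buffer-only wells as negative control.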
L3MBTL1 inh: qHTS Assay for the Inhibitors of L3MBTL1 | Lethal(3)malignant brain tumor-like protein 1 (Homo sapiens), Q9Y468 | AlphaScreen L3MBTL1–H3K9me1 peptide binding | Potency, µM (highest dose often 57.1 µM), usual class: inhibitors | 230,000 tested, 0.66% active | AID 485360, 2010; further: nearly all actives have a fitted effect of over 60% in size
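Displacement of a biotinylated histone H3(1-15) peptide monomethylated at Lys9 (75 nM) from L3MBTL1 (50 nM) was measured by AlphaScreen after a 30 min room-temperature compound incubation; cefsulodin titration served as intraplate control.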
GALK inh confirm: Confirmation Assay for Inhibitors of Human Galactokinase (GALK) | shares compounds with Pol eta inh-1 | purified GALK, Kinase-Glo ATP depletion luminescence | Potency, µM (titrated, usually from 115 µM), usual class: inhibitors | 150 tested, 70% active | AID 2015, 2009
GALK redox cs: Confirmatory Assay for Inhibitors of Human Galactokinase (GALK): Phenol-HRP redox assay counterscreen; shares compounds with Pol eta inh-1; Phenol red-HRP H2O2 redox cycling, absorbance 600 nm; Potency, µM (top dose mostly 115 µM), actives largely listed as inhibitors; 150 tested, 40% active; AID 2035, 2009
HEK293 tox: Secondary Assay for Inhibitors of Human Galactokinase (GALK): HEK-293 Cell Viability Assay. HEK-293 viability, ATP luminescence (CellTiter-Glo), 24/48 h. AID 2547, 2010. Potency, µM (titrated, usually from 46.1 µM), most hits filed as inhibitors. shares compounds with Pol eta inh-1. 170 tested, 10% active
Pol kappa inh-2: qHTS for Inhibitors of Polymerase Kappa: Confirmatory Assay for Cherry-picked Compounds. 920 tested, 76% active. AID 720501, 2013. purified Pol-kappa, fluorescent strand-displacement substrate. shares compounds with Pol eta inh-1. Potency, µM, most hits filed as inhibitors
Pol eta inh-2: qHTS for Inhibitors of Polymerase Eta: Confirmatory Assay for Cherry-picked Compounds. 2,600 tested, 64% active. shares compounds with Pol eta inh-1. Potency, µM, actives largely listed as inhibitors. AID 720502, 2013. Pol eta primer extension, TAMRA/BHQ fluorescence, 10 min
Large screens that a line does not name were inactive (follow-up assays come after a bar, where shown). Hits are enriched below; roughly 2.5% of the tested compounds scored in any of these assays. The call rests on the fitted dose curve; in most records, active means well fitted curve in the direction sought with a large enough effect; inconclusive means small, poorly fitted or top-dose-only effect, or another doubt; inactive means no such curve, though single readings can be large; an effect the other way counts as inactive or inconclusive.

O=C1NC(=S)S/C1=C\c1cc(Cl)ccc1Cl	WRN helicase inh inconclusive, Pol eta inh-1 40µM, POLI inh inconclusive (no result: POLB inh, L3MBTL1 inh) | Pol kappa inh-2 inconclusive
COc1cc(/C=N/NC(=O)c2ccncc2)cc(OC)c1OC	none
Cc1nn(C)cc1S(=O)(=O)NCc1ccccc1Cl	none (no result: L3MBTL1 inh)
CC1(C)CC[C@]2(C(=O)O[C@@H]3O[C@H](CO)[C@@H](O)[C@H](O)[C@H]3O)CC[C@]3(C)C(=CCC4[C@@]5(C)CC[C@H](O[C@@H]6O[C@H](C(=O)O)[C@@H](O[C@H]7OC[C@@H](O)[C@@H](O)[C@@H]7O)[C@H](O)[C@H]6O)C(C)(C)C5CC[C@]43C)[C@@H]2C1 (stereo not given in full)	none (no result: POLB inh)
Cc1noc(C)c1COc1ccc(C(=O)OCC(=O)N2c3ccccc3NC(=O)C2(C)C)cc1	Pol kappa inh-1 inconclusive, POLB inh 22µM, Pol eta inh-1 7.1µM, POLI inh inconclusive (no result: L3MBTL1 inh) | Pol kappa inh-2 34
CC(C)c1ccc(OCc2ccc(C(=O)O)o2)cc1	POLB inh 10µM, Pol eta inh-1 22µM, POLI inh inconclusive (no result: L3MBTL1 inh) | Pol kappa inh-2 42 | Pol eta inh-2 inconclusive
COC(=O)c1cccc(-n2c(C)cc(C=O)c2C)c1	none
Cc1ccccc1N1CCN(C2CCCN(C(=O)CCN3CCCCO3)C2)CC1 (stereo not given)	none (no result: L3MBTL1 inh)
O=C(NC(=S)N1CCCc2ccccc21)c1ccc(Cl)cc1	none
CC(C)(C)c1ccc(-c2nnc(SCC(=O)NC3CC3)o2)cc1	none (no result: POLB inh)
Cc1cc[n+](CCC2CCCCC2)cc1	none (no result: WRN helicase inh, POLB inh, Pol eta inh-1, L3MBTL1 inh)
CC(=O)Oc1cc(C(=O)OCC(=O)NC23CC4CC(CC(C4)C2)C3)cc(OC(C)=O)c1OC(C)=O	Pol kappa inh-1 18µM, WRN helicase inh 14µM, Pol eta inh-1 3.2µM, POLI inh inconclusive (no result: POLB inh, L3MBTL1 inh) | Pol kappa inh-2 8.4 | Pol eta inh-2 9.5
COc1ccc(NC(=O)C2Cc3ccccc3CN2C(=O)c2ccco2)cc1 (stereo not given)	none (no result: L3MBTL1 inh)
C#CCOCCOCCOCCNc1nc(N2CCN(C(=O)[C@H](Cc3cc4ccccc4[nH]3)n3cc([C@@H](N)C(C)CC)nn3)CC2)nc(N2CCN(C(=O)[C@H](Cc3cc4ccccc4[nH]3)n3cc([C@@H](N)Cc4ccc(O)cc4)nn3)CC2)n1 (stereo not given in full)	L3MBTL1 inh inconclusive (no result: Pol kappa inh-1, WRN helicase inh, Pol eta inh-1, POLI inh)
CC(=O)n1cc(N(C(=O)CCl)c2ccccc2)c2ccccc21	Pol eta inh-1 14.1µM | Pol eta inh-2 42.6
Cc1cc(C)cc(NC(=O)C(Cc2ccccc2)NS(=O)(=O)c2ccc3c(c2)c(=O)n(C)c(=O)n3C)c1 (stereo not given)	none (no result: WRN helicase inh, L3MBTL1 inh)
COc1ccc(C2(c3ccc(OC)cc3)NC(=O)N(CC(=O)N3CCOCC3)C2=O)cc1	none (no result: POLB inh)
NC(=O)c1ccsc1NC(=O)c1ccc([N+](=O)[O-])o1	Pol kappa inh-1 79.4µM, Pol eta inh-1 44.7µM, POLI inh 50.1µM, L3MBTL1 inh inconclusive (no result: POLB inh) | Pol eta inh-2 inconclusive
O=C(Nc1ccccc1N1CCOCC1)C1Cc2ccccc2CN1C(=O)c1ccco1 (stereo not given)	none (no result: L3MBTL1 inh)
O=C(O)c1cccc(-n2cccc2C=C2C(=O)c3ccccc3C2=O)c1	WRN helicase inh inconclusive, POLB inh inconclusive, Pol eta inh-1 15.8µM, POLI inh inconclusive (no result: L3MBTL1 inh) | Pol eta inh-2 75.7
Cn1c(=O)c2c(nc(Cc3ccc(N)cc3)n2C)n(C)c1=O	none
C/C(=N\NC(=O)c1cc(O)ccc1O)c1cccc(NC(=O)c2cccc(Cl)c2)c1	Pol kappa inh-1 79µM, POLB inh inconclusive, Pol eta inh-1 inconclusive, POLI inh inconclusive (no result: L3MBTL1 inh) | Pol eta inh-2 inconclusive
C#CCOCCOCCOCCNc1nc(N2CCN(C(=O)[C@H](Cc3cc4ccccc4[nH]3)n3cc([C@@H](N)Cc4ccc(O)cc4)nn3)CC2)nc(N2CCN(C(=O)[C@H](Cc3cc4ccccc4[nH]3)n3cc([C@@H](N)CC(C)C)nn3)CC2)n1	POLI inh inconclusive (no result: L3MBTL1 inh)
Cc1nc2ccc(Cl)cc2c(-c2ccccc2)c1CC(=O)O	none
COc1cc(/C=C2\SC(=S)N(NS(=O)(=O)c3ccc(C)cc3)C2=O)ccc1O	Pol kappa inh-1 inconclusive, WRN helicase inh 45µM, POLB inh 40µM, Pol eta inh-1 inconclusive, POLI inh 40µM | Pol kappa inh-2 inconclusive
CC(=O)NCc1ccc(C(=O)COC(=O)COc2ccccc2)s1	Pol kappa inh-1 inconclusive, Pol eta inh-1 22µM, POLI inh 45µM (no result: POLB inh) | Pol eta inh-2 76
CC(SCc1cc(=O)n2c([nH]c3ccccc32)c1C#N)C(=O)O (stereo not given)	Pol kappa inh-1 inconclusive, WRN helicase inh inconclusive, Pol eta inh-1 inconclusive, POLI inh inconclusive (no result: L3MBTL1 inh) | Pol eta inh-2 inconclusive
CC1(C)CC[C@]2(C(=O)O)CC[C@]3(C)C(=CC[C@@H]4[C@@]5(C)CC[C@H](O[C@@H]6O[C@H](C(=O)O)[C@@H](O)[C@H](O[C@@H]7OC[C@H](O)[C@H](O)[C@H]7O)[C@H]6O)C(C)(C)[C@@H]5CC[C@]43C)[C@@H]2C1	Pol kappa inh-1 inconclusive, Pol eta inh-1 50µM, POLI inh inconclusive (no result: POLB inh) | Pol kappa inh-2 inconclusive
O=C1N/C(=C/c2ccc(N3CCOCC3)o2)C(=O)N1c1ccccc1	WRN helicase inh inconclusive, POLI inh inconclusive
Cc1cc(OCCCSc2nc(-c3ccc(C(C)(C)C)cc3)nc3cc(=O)[nH]n23)ccc1Cl	Pol kappa inh-1 inconclusive, POLB inh 39.8µM, Pol eta inh-1 79.4µM, POLI inh inconclusive (no result: WRN helicase inh, L3MBTL1 inh) | Pol eta inh-2 inconclusive
COc1ccc(C(=O)Nc2ccccc2N2CCOCC2)cc1[N+](=O)[O-]	none
NC(=O)C(CC(=O)O)NC(=O)[C@@H]1CCOc2c(I)cc([N+](=O)[O-])cc2C(=O)N[C@@H](CO)C(=O)N[C@@H](Cc2ccc(O)cc2)C(=O)N1 (stereo not given in full)	Pol kappa inh-1 35µM, Pol eta inh-1 20µM, POLI inh inconclusive, L3MBTL1 inh inconclusive | Pol eta inh-2 30
COc1ccc(OCCCC(=O)ON=C(N)c2ccccc2C)cc1	none (no result: POLB inh)
Cc1ccc(-c2csc(NC(=O)c3ccno3)n2)cc1	POLB inh 14.1µM, Pol eta inh-1 44.7µM, POLI inh inconclusive (no result: L3MBTL1 inh) | Pol eta inh-2 inconclusive
Cc1ccc(-c2cc(C(=O)N3CC(C)CC(C)C3)c3ccccc3n2)o1 (stereo not given)	Pol kappa inh-1 inconclusive, WRN helicase inh 50.1µM, POLB inh 39.8µM, Pol eta inh-1 79.4µM (no result: L3MBTL1 inh) | Pol eta inh-2 75.7
